Assay results as given in PubChem BioAssay AID449762 (Southern Research Specialized Biocontainment Screening …, 2010).
About 1,900 (0.58%) of roughly 330,000 compounds were called active. Not shown: some 4% with an inconclusive outcome. Not all results are given here. Potency and affinity values are given separately. A number with no mark means an inactive call. No stated cut-off is given here; in the data, inconclusive means inhibition above about 70% without an active follow-up result; inactive means below that.

Assay: M. tuberculosis growth inhibition, HTS (AID 449762);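 further: bacterial growth assessed after seven days of incubation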
Conditions: M. tuberculosis H37Rv growth inhibition, 7H9 media; at 25 µM; active compounds read high

Structure (SMILES)	inhibition
Cc1cccc(C)c1N/C=C/c1onc(C)c1[N+](=O)[O-]	-4.35%
COc1ccc(NC(=O)c2ccco2)cn1	-3.96%
Cn1ccnc1SCC(=O)Nc1ccc(Cl)cn1	-1.74%
CCCCn1c(SCc2c(C)noc2C)nc2cc(S(N)(=O)=O)ccc21	-4.65%
CCCCn1c(SCc2nc3ccccc3s2)nc2cc(S(N)(=O)=O)ccc21	1.21%
Cc1ccc(C)c(NC(=O)c2c(Cl)nc3ccccn23)c1	10.7%
Brc1ccc(-c2nc(-c3ccncc3)no2)cc1	1.44%
Cc1ccc(-c2nc(-c3ccncc3)no2)cc1	-14.2%
O=[N+]([O-])c1cccc(-c2nc(-c3ccncc3)no2)c1	-2%
O=[N+]([O-])c1ccc(-c2nc(-c3ccncc3)no2)cc1	7.86%
CCn1ccc(C(=O)Nc2ccc3c(c2)CCC3)n1	-10.2%
COc1ccc(/C=N/n2c(C)nc3ccccc3c2=O)cc1OC	7.03%
NC(=O)c1ccc(NC(=S)NCc2ccco2)cc1	-0.21%
O=C(NNC(=O)C12CC3CC(CC(C3)C1)C2)c1cnccn1	-6.86%
O=C(NNC(=O)C12CC3CC(CC(C3)C1)C2)c1ccncc1	2.26%
COc1ccc(CCOC(=O)c2ccc(NC(=O)CC#N)cc2)cc1	-3.16%
Cc1c(C(=O)NCCCN2CCCC2=O)oc2c(Cl)cccc12	-3.89%
CC(=O)C1=C(C)Nc2ncnn2C1c1ccc(Br)cc1 (configuration not stated)	2.48%
Cc1nn(CC(=O)Nc2c(C)n(C)n(-c3ccccc3)c2=O)c(C)c1[N+](=O)[O-]	-2.07%
COc1ccc(NC(=O)CCC(=O)N(Cc2ccc(OC)c(OC)c2)c2nccs2)c(OC)c1	-1.87%
O=c1cc(-c2ccccc2)[nH]c2ccccc12	3.78%
O=c1nc(-c2ccccc2)c2ccccc2[nH]1	-8.68%
Cc1ccc2c(c1)c1c(n2C)C(=O)CCC1	-12%
c1cc2c(cc1C1CCCCC1)c1c3n2CCN=C3CCC1	-6.21%

Structure (SMILES)	inhibition
COc1cccc(OCC(=O)Nc2c3c(nn2-c2ccccc2)CS(=O)(=O)C3)c1	4.27%
Cc1ccc(/C=N/NC(=O)Cc2cccn2C)s1	4.27%
COC(=O)C1=C(C)Nc2c(c(=O)n(C)c(=O)n2C)C1c1cccs1 (configuration not stated)	-11.8%
Cc1noc(C)c1C(=O)OCC(=O)Nc1cc(Cl)ccc1Oc1ccccc1	2.51%
Cc1ccc(N(CC(=O)Nc2cccc(Cl)c2C)S(C)(=O)=O)cc1	7.2%
O=C(Cc1cccc(NC(=O)C2CCCN(C(=O)C3CCC3)C2)c1)Nc1cccc(C(=O)N2CCCC2)c1 (configuration not stated)	-9.14%
Cc1cccc(C(=O)N2N=C(c3ccc(NS(C)(=O)=O)cc3)CC2c2cccs2)c1 (configuration not stated)	2.79%
CS(=O)(=O)Nc1ccc(C2=NN(C(=O)c3ccccc3)C(c3cccs3)C2)cc1 (configuration not stated)	26.9%
O=C(O)C(O)C(O)C(O)C(O)C(=O)O (configuration not stated) (tested in a mixture with another compound)	3.48%
CCN(C[C@H]1N[C@@](Cc2ccccc2)(C(=O)OC)[C@H]2C(=O)N(C)C(=O)[C@@H]12)C(=O)Nc1ccc(F)cc1	4.09%
COc1ccc(Oc2ccc(/C=C/C(=O)c3ccc(O)cc3)cc2[N+](=O)[O-])cc1	8.6%
CN(C)c1ccc(/C=C/C(=O)c2ccccc2)cc1[N+](=O)[O-]	16.9%
COC(=O)c1cccc2c1NC(=O)C2=O	3.61%
O=C(NCc1ccccc1Cl)c1cccc(OC2CCN(C(=O)C3CC3)CC2)c1	5.75%
COc1ccccc1C1CC(c2ccc(F)cc2)Nc2ncnn21 (configuration not stated)	-11.3%
COc1ccccc1C1CC(c2ccc(C)cc2)Nc2ncnn21 (configuration not stated)	-9.91%
COC(=O)CN(c1ccc(C)cc1)S(=O)(=O)c1ccc(F)cc1	14.1%
CSc1ccc(Cl)c(C(=O)NNC(=O)c2cccs2)c1	1.28%
Cc1ccc(OCC(=O)N/N=C/C=C/c2ccco2)cc1	-6.27%
CCOC(=O)N/N=C\C=C\c1ccco1	-0.79%
COc1ccc(OC)c2c1cc(C(=O)N[C@H](C(=O)N1CCC(C(=O)O)CC1)C(C)C)n2C	-15.1%
O=C(O)c1ccc(Cl)c(NCc2cccnc2)c1	-9.94%
CCCc1cc(=O)[nH]c(SCC(=O)Nc2c(C)cccc2C)n1	0.09%
